Test results from PubChem BioAssay (EPA / NIEHS).
Values joined by “and” are separate entries in the source; they are usually repeats but may differ in a detail not shown here. Equal entries are not always repeated. Inconclusive results are not listed. Active and inactive are the calls of the source. The calls were made as follows: active = hit-call score of the fitted dose curve at least 0.9, where 1 is the maximum; inconclusive = response in the unintended direction; inactive = score below 0.9.

The compounds below were run against rat Peripheral-type Benzodiazepine Receptor (PBR), Tspo (gene 24230) (UniProt P16257) (assay: NVS_MP_rPBR: NovaScreen (NVS) Membrane Protein Assay for rat Peripheral-type Benzodiazepine Receptor (PBR) (AID 2283335)).
Experimental: NVS_MP_rPBR is a biochemical, single-readout assay that uses extracted gene-proteins from Rat kidney membranes in a tissue-based cell-free assay. Measurements were taken 1 hour after chemical dosing in a 48-well plate.NVS_MP_rPBR is one of one assay component(s) measured or calculated from the NVS_MP_rPBR assay. It is designed to make measurements of radioligand binding, a form of binding reporter, as detected with scintillation counting signals by Filter-based radiodetection technology.Data from the assay component NVS_MP_rPBR was analyzed into 1 assay endpoint. This assay endpoint, NVS_MP_rPBR, was analyzed in the positive analysis fitting direction relative to DMSO as the negative control and baseline of activity. Using a type of binding reporter, loss-of-signal activity can be used to understand changes in the binding as they relate to the gene Tspo. Furthermore, this assay endpoint can be referred to as a primary readout, because the performed assay has only produced 1 assay endpoint. To generalize the intended target to other relatable targets, this assay endpoint is annotated to the transporter intended target family, where the subfamily is cholesterol transporter.
Binding assays used specific radioligands (tritiated, iodinated) with non-radioactive competitive displacement ligands in agonist or antagonist protocols (as indicated) and various reference compounds and inhibitors to titrate specific binding to receptors and transporters. Most enzyme assays (CYPs, kinases, phosphatases, proteases, HDACs) used recombinant protein and specific substrates (fluorescence mostly, some colorimetric and radioactive) and inhibitors, followed by a biochemical separation of substrate and product. All assays for the biochemical HTS were initially run in duplicate at a single concentration (10 uM for CYP450 assays and 25 uM for all others). […] Each assay was run with positive and negative controls, and concurrent controls on every plate. The follow-up (secondary) screen tested active chemical-pairs in concentration series, as well as a few additional assays not tested in the primary screen, some selected negative inactives, and several cases re-run in the concentration series for confirmatory purposes.

Chain of rat Peripheral-type Benzodiazepine Receptor (PBR), Tspo (gene 24230) (P16257 whole entry, looked up): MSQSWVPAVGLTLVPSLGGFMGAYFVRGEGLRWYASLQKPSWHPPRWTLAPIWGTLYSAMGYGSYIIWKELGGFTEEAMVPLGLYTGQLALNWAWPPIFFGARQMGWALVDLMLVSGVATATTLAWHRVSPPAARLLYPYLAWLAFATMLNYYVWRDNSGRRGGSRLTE

| Compound | AC50 | outcome |
| --- | --- | --- |
| CC1(C)[C@H](C(=O)O[C@H](C#N)c2cccc(Oc3ccccc3)c2)[C@@H]1C=C(Br)Br | 15 µM (active) |  |
| CCCOC(=O)c1ccccc1C(=O)OCCC |  | inactive |
| CCOP(=O)(OCC)Oc1ccc([N+](=O)[O-])cc1 |  | inactive |
| O=S(=O)(c1ccccc1)c1ccccc1 | 8.45 µM (active) |  |
| CCc1cccc(C)c1N(C(=O)CCl)[C@@H](C)COC | 4.35 µM (active) |  |
| c1ccc(Nc2ccc3ccccc3c2)cc1 | 25 µM (active) |  |
| CC(C)COP(=O)(OCC(C)C)OCC(C)C | 19.2 µM (active) |  |
| CNC(=O)Oc1cc(C)c(SC)c(C)c1 | 11.7 µM (active) |  |
| Cc1ccc(OP(=O)(Oc2ccc(C)cc2)Oc2ccc(C)cc2)cc1 (tested in a mixture with another compound) | 150 nM (active) and 5.34 µM (active) |  |
| CC(C)CCCCCCCOP(=O)(Oc1ccccc1)Oc1ccccc1 | 2.91 µM (active) |  |
